The values that follow come from PubChem BioAssay (Tox21).

Assay [1] in a line: cAMP Responsive Elements (CRE) small molecule antagonists, cell-based qHTS assay: qHTS cell viability counter screen (AID 2060913). Also: nearly all actives have a fitted effect of over 40% in size. As to conditions: CRE-bla HEK293T viability, CellTiter-Glo luminescence, 5 h; series mostly up to 92.4 µM. In outline: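 CRE-bla HEK293T cells (2,000/well, 18 h) given compound plus NKH477 0.25 uM final for 3 h at 37C; viability counter-screen by CellTiter-Glo luminescence in same wells after 30 min.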

Assay [2] is described as follows: cAMP Responsive Elements (CRE) small molecule agonists, cell-based qHTS assay: qHTS cell viability counter screen (AID 2060914).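 Also: viability read after 3 h of compound exposure; nearly all actives have a fitted effect of over 50% in size.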 As to conditions: CRE-bla HEK293T viability, CellTiter-Glo luminescence, 5 h; series mostly up to 92.4 µM. In outline:
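Cells are seeded and incubated 18 h, treated with compounds in DMSO for 3 h, read for the bla reporter, then given CellTiter-Glo; luminescence is measured after 30 min at room temperature.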

Records with an inconclusive call do not appear. Where a call stands in place of a potency, no number is given. Values without a mark were called inactive. Active and inactive are the calls of the source. Calls follow the shape of the dose curve; as a rule, active = well fitted cell-killing curve with a large enough effect in the repeat runs; inconclusive = weak or mixed curves, or effect the other way; inactive = flat fitted curve, though single readings scatter.
Potency is read from the fitted curve at half-maximal effect.

Turning to `N#CC1(N=NC2(C#N)CCCCC2)CCCCC1`, the Potency result in assay [1] and in assay [2] was “inactive” in each case.
With `Fc1ccc(Oc2ccnc3cc(Cl)cc(Cl)c23)cc1`, the Potency entry in assay [1] and in assay [2] was “inactive” in each case.
Regarding `ClC1(Cl)C2(Cl)C3(Cl)C4(Cl)C(Cl)(Cl)C5(Cl)C3(Cl)C1(Cl)C5(Cl)C24Cl` (stereo not given), the Potency entry in assay [1] and in assay [2] was “inactive” each time.
Take `C[C@H](N)C(=O)c1ccccc1`: the Potency entry in assay [1] and in assay [2] was “inactive” throughout.
As to `OCCN(CCO)CCO`, the Potency entry in assay [1] and in assay [2] was “inactive” throughout.
For the compound `CC(C#N)CCC#N` (stereo not given), the Potency entry in assay [1] and in assay [2] was “inactive” in each case.
On to `CCNCC`, for which the Potency entry in assay [1] and in assay [2] was “inactive” in each case.
For `CCN[C@@H](C)Cc1cccc(C(F)(F)F)c1`, the Potency result in assay [1] and in assay [2] was “inactive” in each case.
Turning to `CCN(CC)c1ccccc1`, the Potency entry in assay [1] and in assay [2] was “inactive” throughout.
With `Cl`, the Potency entry in assay [1] and in assay [2] was “inactive” in each case.
Turning to `BrCCCBr`, the Potency entry in assay [1] and in assay [2] was “inactive” throughout.
As for `CC(=O)C(C)(C)C`, the Potency entry in assay [1] and in assay [2] was “inactive” in each case.
In the case of `O=C(O)c1cccc(Cl)c1`, the Potency entry in assay [1] and in assay [2] was “inactive” in each case.
On to `CN(N=O)c1ccc([N+](=O)[O-])cc1`, for which the Potency entry in assay [1] and in assay [2] was “inactive” throughout.
In the case of `CCCCOC(=O)c1ccccc1C(=O)OCc1ccccc1`, the Potency entry in assay [1] and in assay [2] was “inactive” each time.
On to `CC(=O)[O-].CC(=O)[O-].CC(=O)[O-].[Cr+3]`, for which the Potency entry in assay [1] and in assay [2] was “inactive” each time.
Regarding `O=S(=O)(c1ccccc1)c1ccccc1`, the Potency entry in assay [1] and in assay [2] was “inactive” each time.
Consider `O=C(O)c1cc[c]([Hg][Cl])cc1`, for which the Potency result in assay [1] and in assay [2] was “inactive” in each case.
Take `O=C/C=C/c1ccccc1`: the Potency entry in assay [1] and in assay [2] was “inactive” throughout.
As for `O=C(O)[C@H](O)[C@@H](O)C(=O)O`, the Potency result in assay [1] and in assay [2] was “inactive” each time.
With `CCOP(=S)(OCC)SCSC(C)(C)C`, the Potency entry in assay [1] and in assay [2] was “inactive” each time.
As to `CCC1(CC)C(=O)C=CNC1=O`, the Potency entry in assay [1] and in assay [2] was “inactive” each time.
With `COS(=O)(=O)OC`, the Potency entry in assay [1] and in assay [2] was “inactive” throughout.
As to `CCCCCOC(=O)c1ccccc1C(=O)OCCCCC`, the Potency entry in assay [1] and in assay [2] was “inactive” each time.
As for `Oc1ccc(Cl)c(Cl)c1Cl`, the Potency result in assay [1] and in assay [2] was “inactive” in each case.
As for `BrCc1ccc(Br)cc1`, the Potency result in assay [1] and in assay [2] was “inactive” each time.
For the compound `CCOc1cc(C=O)ccc1O`, the Potency entry in assay [1] and in assay [2] was “inactive” each time.
Regarding `O=C(CBr)c1ccccc1`, the Potency entry in assay [1] and in assay [2] was “inactive” throughout.
`BrCC(Br)c1ccccc1` (stereo not given): the Potency result in assay [1] and in assay [2] was “inactive” each time.
Turning to `CCOP(=S)(OCC)OP(=S)(OCC)OCC`, the Potency result in assay [1] and in assay [2] was “inactive” each time.
Consider `CC(Oc1cc(Cl)c(Cl)cc1Cl)C(=O)O` (stereo not given), for which the Potency entry in assay [1] and in assay [2] was “inactive” in each case.
Regarding `CCc1cccc(CC)c1N(COC)C(=O)CCl`, the Potency entry in assay [1] and in assay [2] was “inactive” each time.
For `C=C(C)C(=O)OCCCCOC(=O)C(=C)C`, the Potency result in assay [1] and in assay [2] was “inactive” throughout.
On to `CN(C)CCc1ccc(O)cc1`, for which the Potency result in assay [1] and in assay [2] was “inactive” throughout.
As to `CCCCNC(=O)n1c(NC(=O)OC)nc2ccccc21`, the Potency entry in assay [1] and in assay [2] was “inactive” throughout.
For the compound `O=C(N[C@H]1CN2CCC1CC2)c1ccc2c(c1)OCCO2`, the Potency result in assay [1] and in assay [2] was “inactive” in each case.
In the case of `CCCCC(CC)COC(=O)OOC(C)(C)C` (stereo not given), the Potency result in assay [1] and in assay [2] was “inactive” in each case.
Consider `Cc1cc(Cl)ccc1N`, for which the Potency result in assay [1] and in assay [2] was “inactive” throughout.
Take `CC(C)N(C(=O)CCl)c1ccccc1`: the Potency result in assay [1] and in assay [2] was “inactive” in each case.
Turning to `[O-][Cl+2]([O-])O`, the Potency result in assay [1] and in assay [2] was “inactive” each time.
Regarding `CCN(CC)C(=O)C(C)Oc1cccc2ccccc12` (stereo not given), the Potency result in assay [1] and in assay [2] was “inactive” each time.
Regarding `Cc1ccccc1[N+](=O)[O-]`, the Potency result in assay [1] and in assay [2] was “inactive” each time.
As to `C[N+](=O)[O-]`, the Potency entry in assay [1] and in assay [2] was “inactive” in each case.
In the case of `CCCBr`, the Potency entry in assay [1] and in assay [2] was “inactive” each time.
Consider `Oc1c(Br)cc(Br)cc1Br`, for which the Potency entry in assay [1] and in assay [2] was “inactive” each time.
For `CCCCCCCCCCCCCCCCCCn1cc[n+](C)c1`, the results for the Potency in assay [1] and in assay [2] were 27.1 µM (active) and 30.5 µM (active), respectively.
Taken in the same sequence, the figures for `O=NN1CCCCC1` were “inactive” and “inactive”.
The like results for `COP(=S)(OC)Oc1cc(Cl)c(Cl)cc1Cl` were, in that order, “inactive” and “inactive”.
The like results for `Cc1c(F)c(F)c(COC(=O)C2C(/C=C(\Cl)C(F)(F)F)C2(C)C)c(F)c1F` (stereo not given) were, in that order, “inactive” and “inactive”.
Take `CC(Cc1ccccc1)NCCn1cnc2c1c(=O)n(C)c(=O)n2C` (stereo not given): the Potency result in assay [1] and in assay [2] was “inactive” in each case.
On to `CCC12COCN1COC2`, for which the Potency result in assay [1] and in assay [2] was “inactive” throughout.
`CN(C)P(=O)(N(C)C)N(C)C`: the Potency entry in assay [1] and in assay [2] was “inactive” in each case.
With `Clc1cc(Cl)c(-c2cc(Cl)c(Cl)cc2Cl)cc1Cl`, the Potency result in assay [1] and in assay [2] was “inactive” each time.
On to `CC(C)CBr`, for which the Potency entry in assay [1] and in assay [2] was “inactive” each time.
In the case of `O=S(=O)(c1ccc(O)cc1)c1ccc(O)cc1`, the Potency entry in assay [1] and in assay [2] was “inactive” each time.
Take `CCC1(c2ccccc2)C(=O)N(COC)C(=O)N(COC)C1=O`: the Potency result in assay [1] and in assay [2] was “inactive” in each case.
As to `ClC(Cl)(Cl)C(Cl)(Cl)Cl`, the Potency result in assay [1] and in assay [2] was “inactive” each time.
As for `Oc1c(Cl)c(Cl)c(Cl)c(Cl)c1Cl`, the Potency entry in assay [1] and in assay [2] was “inactive” in each case.
With `CC(=O)C=C(C)C`, the Potency result in assay [1] and in assay [2] was “inactive” each time.
For `CSc1nnc(C(C)(C)C)c(=O)n1N`, the Potency result in assay [1] and in assay [2] was “inactive” throughout.
